B2AR arrestin = qHTS assay of beta-arrestin-biased ligands of beta2-adrenergic receptor; Beta-2 adrenergic receptor (Homo sapiens), P07550; beta-arrestin recruitment to beta2AR, cell-based reporter; Potency, µM (highest dose often 46.1 µM), for the others: top-dose activation, most hits filed as activators; hit rate 0.02% among 330,000;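 further: potency means the concentration at half of the fitted maximal effect; 0% = DMSO controls and full agonism = EC100 isoproterenol or metaproterenol; nearly all actives have a fitted effect of over 65% in size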
VP16 counter = VP16 counterscreen qHTS for inhibitors of ROR gamma transcriptional activity | Drosophila S2 Gal4-VP16 UAS-luciferase, luminescence, 20 h | Potency, µM (doses to about 53.6 µM), for the others: at the top dose activity, negative = inhibition, most hits filed as inhibitors | hit rate 3.5% among 310,000;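 further: Gal4-VP16 expression switched on by copper sulfate through the metallothionein promoter; potency means the concentration at half of the fitted maximal effect; nearly all actives have a fitted effect of over 50% in size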
ELG1 DNA repair = qHTS screen for small molecules that inhibit ELG1-dependent DNA repair in human embryonic kidney (HEK293T) cells expressing luciferase-tagged ELG1 | Potency, µM (titrated, usually from 46.1 µM), without a hit: at the highest dose activity change, negative = inhibition, hits mostly inhibitors | HEK293T ELG1-luciferase reporter, luminescence, 16 h; DNA damage induced by 5-fluorouridine | AID 504467, 2011 | hit rate 2.3% among 330,000; further: potency means the concentration at half of the fitted maximal effect; nearly all actives have a fitted effect of over 55% in size
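In this reporter screen, reduction of luminescence relative to DMSO vehicle indicated activity. Compounds and 5-fluorouridine were added together to 2,000 cells per well, incubated for 16 hr at 37 °C, then developed with ONE-Glo.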
TSHR antag = Antagonists of the Thyroid Stimulating Hormone Receptor: HTS campaign. Thyrotropin receptor (Homo sapiens), P16473. hit rate 0.2% among 330,000. activity change, negative = inhibition, % at 11.5 µM. TSHR-expressing cells, TSH-stimulated cAMP HTRF, 2 h; active compounds read low;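 active means activity change below a set negative limit, meaning inhibition stronger than a set level, cut at about -70% in these data; inconclusive means activity change between two set negative limits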
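TSHR-expressing cells, 200/well, pre-treated with compound, then stimulated with EC80 TSH (4nM final) for 2 hours at 37 deg C. cAMP measured by competitive HTRF: anti-cAMP cryptate antibody in lysis buffer plus cAMP-d2, read after 30 minutes at room temperature.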
RORgamma inh = qHTS for inhibitors of ROR gamma transcriptional activity; AID 2551, 2010; Drosophila S2 Gal4-RORgamma UAS-luciferase reporter, 20 h; Potency, µM (series often up to 53.6 µM), for the others: at the highest dose activity change, negative = inhibition, hits mostly inhibitors; hit rate 5.4% among 310,000; further: potency means the concentration at half of the fitted maximal effect; nearly all actives have a fitted effect of over 60% in size
Target sequence (P51450 whole entry, looked up, the tested form may be a part): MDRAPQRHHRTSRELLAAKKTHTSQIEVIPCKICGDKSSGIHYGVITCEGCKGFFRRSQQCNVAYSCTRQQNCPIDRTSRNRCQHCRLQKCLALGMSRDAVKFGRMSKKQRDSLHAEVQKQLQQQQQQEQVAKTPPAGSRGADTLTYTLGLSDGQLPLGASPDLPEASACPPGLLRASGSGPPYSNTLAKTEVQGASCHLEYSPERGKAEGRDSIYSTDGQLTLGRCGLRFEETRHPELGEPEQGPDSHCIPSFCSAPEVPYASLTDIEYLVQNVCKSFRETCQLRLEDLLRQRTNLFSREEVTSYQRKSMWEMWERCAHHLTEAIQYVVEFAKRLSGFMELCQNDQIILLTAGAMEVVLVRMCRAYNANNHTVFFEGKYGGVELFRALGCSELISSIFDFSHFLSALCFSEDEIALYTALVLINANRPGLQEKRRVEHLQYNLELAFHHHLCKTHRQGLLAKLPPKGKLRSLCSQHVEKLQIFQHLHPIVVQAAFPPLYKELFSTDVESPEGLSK
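Drosophila S2 cells stably expressing Gal4-DBD/mouse RORγ fusion under metallothionein promoter plus UAS-luciferase; compound 1 h, then 700 uM CuSO4 induction for 20 h at ambient temperature; inhibition read as reduced luminescence.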
An asterisk follows results filed as active; u = inconclusive; x = no result shown; [ ] = remark or other dose. Shown are actives, neighbours in structure and some others; about 7.5% of the full set was active somewhere. Unless noted, the call rests on the fitted dose curve; in most records, active means well fitted curve in the direction sought with a large enough effect; inconclusive means small, poorly fitted or top-dose-only effect, or another doubt; inactive means no such curve, though single readings can be large; an effect the other way counts as inactive or inconclusive. Unless noted, on the % scale 0 is the no-effect control and ±100 the full control effect.

SMILES	B2AR arrestin	VP16 counter	ELG1 DNA repair	TSHR antag	RORgamma inh
CCCc1cc(=O)n2nc(N3CCC(C(=O)N4CCN(c5cccc(OC)c5)CC4)CC3)sc2n1	-1%	-6%	-20%	6	42%
CN(CC(=O)Nc1ccc(Cl)c(Cl)c1)C(=O)CNC(=O)C1CCCCC1	0%	x	-4%	-20	x
CC(C)NC(=O)CCc1nc2cccnc2n1-c1ccccc1	0%	-5%	2%	-6	0%
COc1ccc(S(=O)(=O)N2CCCCCC2)cc1C(=O)N1CCCCC1	0%	u	-6%	-19	1.4µM*
Cc1ccc(O)c(C2=Nc3ccccc3C2(C)C)c1	0%	-6%	u	-4	13%
O=c1c2ccccc2[nH]c(=S)n1Cc1ccccc1Cl	0%	5µM*	18%	15	3.5µM*
Cc1ccc(-c2c(C(=O)N/N=C/c3ccoc3)nnn2-c2nonc2N)cc1	0%	u	0%	-5	11µM*
Cn1c(CNc2ccc(Cl)cc2)nc2ccccc21	0%	u	u	-12	u
Cc1cccc2nc(CSc3ccccc3C(=O)O)cn12	0%	-29%	u	12	u
COc1ccc(C(NC(C)=O)c2cc(Cl)c3cccnc3c2O)cc1 (centres undefined)	u	1.6µM*	u	-11	2µM*
O=C(/C=C/c1ccccc1)NC(=S)NNC(=O)c1cccnc1	0%	u	4%	13	10µM*
CCN(CC(=O)Nc1ccccc1C(F)(F)F)C(=O)CCc1c(C)[nH]c(=O)c(C#N)c1C	0%	7%	u	9	-3%
CNc1nc(-c2ccoc2)nc2ccccc12	x	-8%	x	x	u
COc1ccc(C)cc1-n1c(=O)c2ccccc2c2ccccc2c1=O	0%	3%	u	-6	-24%
CN=c1scc(-c2cccs2)n1/N=C/c1ccccc1O	0%	-10%	5.2µM*	u	27%[10 µM]
CCOC(=O)C1=NN(C(=O)COc2ccccc2)C(O)(c2ccc(Br)cc2)C1 (centres undefined)	0%	11µM*	-3%	0	4.5µM*
CCN(c1ccc(OC)cc1)S(=O)(=O)c1nnc(NC(=O)c2ccc(C)cc2)s1	-1%	-12%	4%	-6	0%
Cc1ccccc1Nc1nc(N)nc(COC(=O)[C@@H](NC(=O)c2ccccc2Cl)C(C)C)n1	0%	x	-9%	-2	x
COc1ccc(N(CC(=O)Nc2ccc3c(c2)OCO3)S(=O)(=O)c2ccccc2)cc1OC	0%	1%	u	-6	2%
S=C(NCCN1CCOCC1)NC1CCCC1	0%	-10%	9%	-4	-35%
COc1cccc(Nc2ncc3nc(-c4ccc(F)cc4)c(=O)n(CCC#N)c3n2)c1	x	-10%	x	x	0%
COc1ccc(OC)c(N/C(=N/C(=S)Nc2ccccc2)Nc2nc(C)cc(C)n2)c1	0%	0.71µM*	u	4	u
CC(C)c1cccc2cc3c(nc12)-c1cccc(=O)n1C3	x	-11%	x	x	-20%
CCOc1ccc2nc(N(CCCN(C)C)C(=O)c3ccc(S(=O)(=O)N4CCc5ccccc5C4)cc3)sc2c1	0%	u	0%	40	10µM*
Cc1nn2c(NCCCn3ccnc3)cc(C(C)C)nc2c1-c1ccccc1	0%	-15%	-13%	-1	u
SMILES	B2AR arrestin	VP16 counter	ELG1 DNA repair	TSHR antag	RORgamma inh
CCOC(=O)c1sc(NC(=O)Nc2ccccc2)cc1C	0%	2.5µM*	u	-6	5µM*
CC(=O)c1cccc(NC(=S)NC(=O)Cc2ccccc2)c1	-1%	5µM*	15%	11	1.4µM*
N/C(=N\OC(=O)c1cccc(Br)c1)c1ccccn1	-1%	18µM*	u	-2	10µM*
N=c1c2c(n(Cc3ccc(Cl)cc3)c3c1CCC3)CCC2	0%	u	2.9µM*	-5	-8%
COc1ccc(/C=N/NC(=O)c2ccccc2O)cc1COc1ccccn1	-1%	6%	23%	-9	-9%
CCCCNc1nc(N(C)c2ccccc2)nc(-n2ccnc2)n1	0%	u	u	7	10µM*
O=C(CCN1CCN(c2ccccc2)CC1)N/N=C/c1ccccc1OC(F)F	0%	u	12µM*	6	11µM*
COc1ccc(Br)cc1CNc1ccc(O)cc1	16%	u	u	5	8.9µM*
CCOc1ccc(NC(=S)Nc2cc(C)[nH]n2)cc1	0%	7.1µM*	0%	7	3.2µM*
C=CCOC(=O)N[C@H](/C(C(=O)OC)=C(\C)NCc1ccccc1)c1cccc(OC)c1	x	3%	x	x	-16%
C/C=C\C[C@@H](C)[C@@H](O)[C@H]1C(=O)N[C@@H](CC)C(=O)N(C)CC(=O)N(C)[C@@H](CC(C)C)C(=O)N[C@@H](C(C)C)C(=O)N(C)[C@@H](CC(C)C)C(=O)N[C@@H](C)C(=O)N[C@H](C)C(=O)N(C)[C@@H](CC(C)C)C(=O)N(C)[C@@H](CC(C)C)C(=O)N(C)[C@@H](C(C)C)C(=O)N1C	x	-4%	x	x	9%
CSCCC(NS(=O)(=O)c1ccccc1F)C(=O)Nc1cccc(C)n1 (centres undefined)	-1%	-7%	4%	5	16%
O=C(O)CC(c1cccc([N+](=O)[O-])c1)N1Cc2ccccc2C1=O (centres undefined)	0%	0%	7%	24	-17%
O=C(N/N=C/c1ccccc1OC(=O)c1ccc2c(c1)OCO2)c1ccccc1	u	u	u	-4	11µM*
Cc1cc([N+](=O)[O-])nn1CC(=O)c1ccccc1	0%	-6%	14%	5	u
S=C1NCN(CCc2ccccc2)CN1	3%	-2%	10%	-6	-19%
COc1ccc(C(=O)Nc2nc3ccccc3[nH]2)cc1	0%	6.3µM*	u	-1	2.8µM*
CC(=O)Nc1cccc(C(=O)/C=C/c2ccc(C)cc2)c1	-1%	u	-14%	-11	13µM*
CCCCCCC(O)C/C=C/CCCCCCCC(=O)O (centres undefined)	x	-2%	x	x	5%
O=C(CCCN1C(=O)/C(=C\c2cccs2)SC1=S)Nc1ccc(O)cc1C(=O)O	0%	5.6µM*	u	-13	5.6µM*
COc1ccc(C(C)(C)C)cc1NC(=S)NCCN1CCOCC1	0%	-6%	4%	11	-14%

Screens from PubChem.
